# hgDAF12 agonist – agonists of H. glycines DAF-12 nuclear receptor; HEK293 GAL4-hgDAF12 UAS-luciferase reporter, agonist luminescence; normalized to butyrate control; activation, % at 6.8 µM; 370,000 compounds, 1.8% hits; AID 687014;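 active = activation above a cutoff set at the mean of all screened compounds plus 3 SD, cut at about 10% in these data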
# DAX1 inh-1 – inhibitors of DAX1 repression of SF-1 activated StAR promoter. HEK293T StAR-luciferase reporter, SF-1/DAX-1 repression relief. 370,000 compounds, 1.1% hits. inhibition, % at 6.8 µM;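 active = inhibition above the mean over all tested compounds plus 3 SD, cut at about 3.6% in these data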;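 also: higher inhibition means more luminescence from relief of DAX-1 repression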
# ssDAF12 agonist – activators of S. stercoralis DAF-12 nuclear receptor. 370,000 compounds, 1% hits. activation, % at 6.8 µM. AID 652126. HEK293 ssDAF-12/GRIP1 lit1-tk-luc reporter, luminescence; % of 3 µM dafachronic acid response;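 active = activation above the mean over all tested compounds plus 3 SD, cut at about 0.9% in these data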
# DAX1 inh-2 – inhibitors of human orphan nuclear receptor DAX1 (NR0B1) | 340,000 compounds, 0.99% hits | inhibition, % at 6.75 µM | HEK293 Gal4-DAX1 luciferase reporter, luminescence | P51843;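 active = inhibition above the mean over all tested compounds plus 3 SD, cut at about 4.2% in these data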;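 also: inhibition shows as a rise in luminescence from relieved DAX1 repression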
# Target sequence (P51843 207-470 limits assumed): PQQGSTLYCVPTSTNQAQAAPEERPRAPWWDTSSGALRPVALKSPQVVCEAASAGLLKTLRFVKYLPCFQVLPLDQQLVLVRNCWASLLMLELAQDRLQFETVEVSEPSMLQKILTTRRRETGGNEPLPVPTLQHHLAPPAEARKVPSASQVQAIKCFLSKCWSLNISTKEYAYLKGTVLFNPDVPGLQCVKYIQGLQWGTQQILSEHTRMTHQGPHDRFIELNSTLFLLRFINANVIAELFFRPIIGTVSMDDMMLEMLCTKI
# hcDAF-12 act – activates DAF-12 receptor from parasite H. contortus. 370,000 compounds, 1.4% hits. HEK293 hcDAF-12 lit1-tk-luc reporter, luminescence; 0% DMSO, 100% Δ7-dafachronic acid. activation, % at 6.8 µM;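 active = activation above the mean of all tested compounds plus 3 SD, cut at about 5.5% in these data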
# AHR activator – human AHR activation | P35869 | AHR-responsive luciferase reporter cells, luminescence | activation, % at 5 µM | 320,000 compounds, 2.5% hits | AID 2796; in the data active = activation above about 47%
# Numbers stand for hits; i = inactive; nt = not tested or not shown. A selection: hits, their analogues and other compounds. The true share with any hit is near 5.7%.
SMILES,hgDAF12 agonist,DAX1 inh-1,ssDAF12 agonist,DAX1 inh-2,hcDAF-12 act,AHR activator
CCc1ccc(NC(=O)CNC(=O)c2nn(-c3ccc(OC)cc3)c(=O)c3ccccc23)cc1,i,i,i,i,i,i
COc1ccc(CC(=O)N/N=C/c2c(C)n(C)c3ccccc23)cc1OC,i,i,i,nt,i,48
Cc1nc(C(=O)NCC(=O)c2ccccc2)c(C(F)(F)F)o1,i,i,i,i,i,i
N/C(=N\OC(=O)c1ccccc1F)c1cccc([N+](=O)[O-])c1,i,i,i,5.4,i,i
Cc1cccc(/C=C/c2ccccc2)n1,11,i,i,nt,i,nt
O=C(c1ccccc1)c1ccccn1,i,i,i,i,i,i
COc1ccc(Nc2ncnc3sccc23)cc1,i,i,i,i,i,i
Cc1cc(-c2ccccc2)nc(N/N=C/c2ccc(O)cc2)n1,i,3.9,i,i,i,nt
Cc1[nH]c2ccccc2c1/C=N/Nc1ccc(F)cc1F,nt,nt,nt,nt,nt,78.4
N/C(=N\OC(=O)c1ccco1)c1cccc([N+](=O)[O-])c1,13,i,i,i,i,i
COc1ccc(NC(=O)N(Cc2cccnc2)Cc2ccccc2Cl)c(OC)c1,nt,nt,nt,nt,nt,i
OCC(O)/C=N/Nc1nc2ccccc2s1 (configuration not stated),i,i,i,i,i,i
C#CCNC(=O)C[C@@H]1C[C@@]2(C(=O)OCC)CCC=C2N(Cc2cccc3ccccc23)C1=O,i,i,i,nt,i,nt
Cc1ccc(NC(=O)CCCC(=O)O)c(-c2nc3ccccc3[nH]c2=O)c1,i,i,0.9,i,i,i
CCc1ccc(N2CC34C=CC(O3)C(C(=O)OC)C4C2=O)cc1 (configuration not stated),i,i,i,4.4,i,i
CC(=O)c1c(C)[nH]c(C(=O)OCC(=O)N2CCCC2=O)c1C,i,i,i,i,i,i
O=C(NNC(=S)Nc1ccc(Cl)cc1)c1ccccc1OC(F)F,i,i,i,i,i,104
COc1cc(CNc2ccc(N3CCN(C(C)=O)CC3)cc2)ccc1OCc1ccc(F)cc1,11,i,i,i,i,i
O=c1[nH]c2ccccc2nc1/C=C/c1ccccc1,12,i,i,i,6.4,57
COc1ccc(C)cc1Nc1n[n+](-c2ccccc2)c(-c2cc([N+](=O)[O-])cc(OC)c2O)s1,nt,nt,nt,i,nt,i
CSc1ccccc1NC(=O)CN1CCCCC1C (configuration not stated),i,i,i,i,i,i
CCOc1ccc(NC(=O)CN(Cc2ccccc2)S(C)(=O)=O)cc1,i,i,i,i,i,i
O=C(NC1CCCCC1)c1ccc2c(c1)S(=O)(=O)c1ccccc1C2=O,i,i,i,5.0,i,i
CCOc1ccc(C2Nc3ccc4ccccc4c3-c3c2c(=O)oc2ccccc32)cc1 (configuration not stated),i,i,i,i,i,i
O=C(Nc1cccnc1)C1OCCc2ccccc21 (configuration not stated),i,i,i,i,i,i
SMILES,hgDAF12 agonist,DAX1 inh-1,ssDAF12 agonist,DAX1 inh-2,hcDAF-12 act,AHR activator
O=[N+]([O-])c1ccc(/C=N/N/C(=N/c2ccccn2)c2ccccn2)cc1,i,i,i,i,i,i
FC(F)(F)c1nc(N2CCN(c3ccccc3)CC2)nc2c1CCCCC2,i,i,i,i,i,65.5
COC(=O)c1ccc2c(c1)N(C)CCS2,i,i,i,4.4,i,i
CCN(CCc1ccccc1)c1ccc2c(c1)C1CC2CCN1C(=O)OCc1ccccc1 (configuration not stated),i,i,1.6,i,i,nt
O=C1OCc2cc(NC(=O)C3CCCO3)ccc21 (configuration not stated),i,i,i,i,5.8,i
O=C(Cc1cn2ccsc2n1)OCc1ccccc1,i,i,i,i,i,i
O=C(NC(=S)Nc1nc(-c2ccc([N+](=O)[O-])cc2)cs1)c1ccco1,i,i,i,i,i,i
O=C(Nc1nc2ccccc2[nH]1)c1ccc([N+](=O)[O-])cc1,i,i,i,i,i,i
O=C(c1cc(C2CC2)nn1-c1ccccc1)N1CCN(S(=O)(=O)c2ccc(F)cc2)CC1,i,i,i,i,i,nt
CCOC(=O)C1=C(C)N(C)C(=O)NC1c1c(C)nn(-c2ccccc2)c1C (configuration not stated),i,i,i,i,i,i
C/C(CC(=O)Nc1cc(Cl)ccc1Cl)=N\NC(=O)c1ccccc1Br,i,i,i,i,i,71
O=[N+]([O-])c1ccc2nc(-c3cccnc3)[nH]c2c1,i,i,i,i,i,i
COc1ccc(C2Nc3ccc4ccccc4c3-c3c2c(=O)oc2ccccc32)cc1 (configuration not stated),i,i,1.4,i,i,i
COc1ccc(C(=O)N=c2sccn2C)cc1,i,i,i,i,i,i
Cc1ccc(-n2ncc(C(=O)N3CCN(C(=O)c4ccco4)CC3)c2-n2cccc2)cc1,i,i,i,i,i,i
Cc1ccc(Cn2c(/C=C/c3ccco3)nc3ccccc32)cc1,i,i,i,i,6.3,i
COc1cc(F)ccc1-c1csc(C(NC(C)=O)c2cccc(F)c2)n1 (configuration not stated),i,4.2,i,nt,i,nt
COc1ccc(CC(C)N2CCN(c3ccccc3OC)CC2)cc1OC (configuration not stated),i,i,i,i,i,i
O=C(Nc1ccc2c(c1)OCO2)Oc1ccccc1,i,i,i,i,i,88
Cn1c(SCC(=O)NCC2CCCO2)ncc(C(=O)Nc2ccc(Cl)cc2)c1=O (configuration not stated),i,i,i,i,i,56
CC(=O)c1cccc(N2Cc3ccccc3C2=NC(=O)CCl)c1,i,i,i,i,i,i
CCOc1ccc(NC(=S)Nc2cccc3cnccc23)cc1,i,i,i,i,i,60
COc1ccc(Cn2c(=O)[nH]c3cc(C(=O)NCc4ccc5c(c4)OCO5)ccc3c2=O)cc1,i,i,i,i,i,i
O=C(COC(=O)c1ccc2c(c1Cl)C(=O)c1ccccc1C2=O)NC1CC1,i,i,i,i,i,i
COC(=O)CSc1ncc(OC)c(OC)n1,i,i,i,i,i,i
CC1(C)CC(=O)C=C(N2CCNCC2)C1,i,i,i,i,i,i
COc1ccc(C)cc1NC(=O)C(=O)NCc1ccncc1,i,i,i,i,i,50
O=C(CN1CCCC1)Nc1nc(-c2ccc3c(c2)CCN3C(=O)c2ccccc2F)cs1,nt,nt,nt,i,nt,i
N#Cc1cnc2cc(-c3ccccc3)nn2c1N,i,i,i,nt,i,i
Cc1ccc2c(c1)C(c1ccncc1)=NNC(c1ccccc1)=N2,i,i,i,i,i,i

# Screening data (PubChem BioAssay)
